Drawing on PubChem BioAssay AID602342 (Broad Institute, 2012), this text covers activation (reporter increase) for 43 molecules.

The structures appear in SMILES notation. Out of some 340,000 compounds screened, about 1,000 (0.29%) were called active. The full list was thinned out, with actives kept by preference. Values without a mark were called inactive.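 The calls were made as follows: active = mean replicate activation score at least 90 and every replicate individually at or above 90; inconclusive = only one of the two criteria met; inactive = neither criterion met.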

A short description of this assay: miR-122 Renilla sensor signal increase in Huh7, primary screen, miR-122 inhibitor project, cell-based, single point, plate reader (AID 602342).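 Also: higher luciferase means less miR-122 activity so hits act as miR-122 inhibitors.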 The following applies: Huh7 miR-122 Renilla luciferase sensor, 48 h, active compounds read high, neutral wells = 0, positive control = 100; at 16.7 µM unless noted.
For the molecule `Cc1noc(C)c1NC(=O)N(C)C[C@H]1OCc2cn(nn2)CCCC(=O)N([C@@H](C)CO)C[C@H]1C`, the activation (reporter increase) was 0.754%.

On to `COc1ccc(C(=O)Nc2ccccc2C(=O)N/N=C/c2ccccc2OC)cc1`, for which the activation (reporter increase) was 115% [at 12.5 µM] (active).

As to `O=C(CCc1ccc(S(=O)(=O)NC2CCCCC2)cc1)NCc1ccccc1`, the activation (reporter increase) was 101% [at 12.5 µM] (active).

For the molecule `Cn1cnc([N+](=O)[O-])c1Nc1ccccc1O`, the activation (reporter increase) is 2.42% [at 12.5 µM].

Regarding `CC(=O)N(C)C[C@@H]1Oc2cc(-c3cccnc3)ccc2S(=O)(=O)N([C@@H](C)CO)C[C@H]1C`, the activation (reporter increase) is 0.602%.

Consider `Cn1cnc([N+](=O)[O-])c1Sc1n[nH]c(N)n1`, for which the activation (reporter increase) is -3.18% [at 12.5 µM].

Consider `CCC(=O)N1[C@H](CO)[C@@H]2c3ccccc3N(S(=O)(=O)c3ccccc3C)C[C@@H]21`, for which the activation (reporter increase) was 0%.

As for `CCC(=O)Nc1ccc2c(c1)C(=O)N(C)[C@@H]1CC[C@@H](CC(=O)NCCc3ccccc3)O[C@H]1CO2`, the activation (reporter increase) is -4.08%.

Regarding `CC1CCCCC1NC(=O)/C(C#N)=C/C=C/c1ccccc1[N+](=O)[O-]` (stereo not drawn), the activation (reporter increase) is 102% [at 12.5 µM] (active).

On to `Cc1noc(C)c1NC(=O)N(C)C[C@H]1OCCCC[C@H](C)Oc2ccc(NC(=O)Nc3ccccc3)cc2C(=O)N([C@H](C)CO)C[C@@H]1C`, for which the activation (reporter increase) was -0.276%.

With `COc1ccc(N2CC(NS(=O)(=O)c3ccc4ccccc4c3)CC2=O)cc1` (stereo not drawn), the activation (reporter increase) was -5.35% [at 12.5 µM].

Take `O=C(c1ccccc1F)N1C[C@H]2[C@@H](c3ccccc31)[C@@H](CO)N2C(=O)c1ccc(F)cc1`: the activation (reporter increase) was 471% (active).

For the molecule `CCCNC(=O)N1C[C@@H](O)COC[C@@H]2O[C@@H](CC(=O)O)CC[C@H]21`, the activation (reporter increase) is 0.047%.

As to `CC(C)CNS(=O)(=O)c1ccc(CCC(=O)NCc2ccc(Cl)cc2)cc1`, the activation (reporter increase) was 15.1% [at 12.5 µM].

As to `CC(=O)N1[C@H](CO)[C@H]2c3ccccc3N(C(=O)c3ccc(F)cc3)C[C@H]21`, the activation (reporter increase) was -19.2%.

Take `COCC(=O)Nc1ccc2c(c1)[C@@H]1C[C@H](CC(=O)NCc3cc(F)ccc3F)O[C@@H](CO)[C@@H]1O2`: the activation (reporter increase) is 12.6%.

`O=[N+]([O-])c1ccccc1/C=C/CN1CCCC(CO)C1` (stereo not drawn): the activation (reporter increase) is 4.13% [at 12.5 µM].

Regarding `CCN(C[C@@H]1[C@H](c2ccccc2)[C@@H](CO)N1CC1CC1)C(=O)c1ccccn1`, the activation (reporter increase) was -7.14%.

In the case of `COc1ccc(/C=C/C(=O)c2c(O)cc(OC)cc2OC)cc1`, the activation (reporter increase) is 2.04% [at 12.5 µM].

Consider `COc1cccc(-n2cc3c(c2-c2ccccc2)c(=O)n(C)c(=O)n3C)c1`, for which the activation (reporter increase) is 13% [at 12.5 µM].

For the molecule `C[C@@H]1CCCCO[C@H](CN(C)C(=O)c2ccccc2)[C@H](C)CN([C@H](C)CO)C(=O)c2cc(N(C)C)ccc2O1`, the activation (reporter increase) is -6.07%.

Regarding `O=C(N[C@@H]1CC[C@H](CCn2cc(C3CC3)nn2)O[C@H]1CO)c1cccnc1`, the activation (reporter increase) is -7.57%.

Regarding `COCCn1c(SCC(=O)Nc2ccc3c(c2)CCC3)nc2ccccc2c1=O`, the activation (reporter increase) is 1.43% [at 12.5 µM].

As for `C[C@@H]1CN([C@@H](C)CO)C(=O)c2cc(NC(=O)Cc3ccccc3)ccc2O[C@@H](C)CCCCO[C@H]1CN(C)C(=O)Cc1ccccc1`, the activation (reporter increase) is 0.724%.

Turning to `CC(C)c1ccc(S(=O)(=O)NC2CCCC2)cc1`, the activation (reporter increase) was 51.5% [at 12.5 µM].

Turning to `C[C@H](CO)N1C[C@H](C)[C@H](CN(C)S(C)(=O)=O)Oc2ncc(C3=CCCCC3)cc2C1=O`, the activation (reporter increase) was 2.67%.

On to `COc1ccc(S(=O)(=O)N(C)C[C@H]2OCCCC[C@@H](C)Oc3ccc(NC(=O)CCC(F)(F)F)cc3C(=O)N([C@@H](C)CO)C[C@H]2C)cc1`, for which the activation (reporter increase) is 16.9%.

Regarding `C[C@H](CO)N1C[C@H](C)[C@@H](CN(C)Cc2ccc3c(c2)OCO3)Oc2c(NC(=O)C3CCOCC3)cccc2C1=O`, the activation (reporter increase) was 319% (active).

Turning to `O=C(NNC(=O)c1cc(S(=O)(=O)N2CCCCC2)ccc1Cl)c1ccccc1O`, the activation (reporter increase) was -7.51% [at 12.5 µM].

For `O=C(Oc1ccc(C(=S)N2CCOCC2)cc1)c1ccc(F)cc1`, the activation (reporter increase) was 330% [at 12.5 µM] (active).

Consider `C[C@@H]1CCCCO[C@H](CN(C)C(=O)NC2CCCCC2)[C@@H](C)CN([C@H](C)CO)C(=O)c2cc(NC(=O)CCC(F)(F)F)ccc2O1`, for which the activation (reporter increase) was 4.05%.

Regarding `Cc1cc(S(=O)(=O)NC2CCCCC2)ccc1OCC(=O)NCc1cccnc1`, the activation (reporter increase) was 72% [at 12.5 µM].

With `CNC(=O)C[C@@H]1CC[C@H]2[C@H](COc3ccc(NC(=O)c4cccc(OC)c4)cc3C(=O)N2C)O1`, the activation (reporter increase) was -50%.

As for `CC(C)NC(=O)Nc1ccc2c(c1)C(=O)N([C@H](C)CO)C[C@H](C)[C@@H](CN(C)S(=O)(=O)c1ccc(F)cc1)OCCCC[C@H](C)O2`, the activation (reporter increase) was -3.83%.

In the case of `Cc1cc(C)cc(NS(=O)(=O)c2ccc(F)cc2)c1`, the activation (reporter increase) was 117% [at 12.5 µM] (active).

For the molecule `O=C(Nc1cccc(S(=O)(=O)NC2=NCCC2)c1)c1ccc(F)cc1F`, the activation (reporter increase) is 0.138% [at 12.5 µM].

With `CC(C)NC(=O)Nc1ccc2c(c1)C(=O)N([C@H](C)CO)C[C@@H](C)[C@H](CN(C)S(C)(=O)=O)O2`, the activation (reporter increase) was 3.33%.

Turning to `COc1ccc(NC(=O)Nc2ccc3c(c2)C(=O)N([C@H](C)CO)C[C@H](C)[C@H](CN(C)S(=O)(=O)c2ccc(OC)cc2)O3)cc1`, the activation (reporter increase) was -11.1%.

Consider `N#CCCN(C(=O)Nc1ccc(Cl)c(Cl)c1)C1CCCCC1`, for which the activation (reporter increase) is -4.25% [at 12.5 µM].

With `COc1ccc(OC)c(-n2cc3c(=O)n(C)c(=O)n(C)c3c2)c1`, the activation (reporter increase) is 102% [at 12.5 µM] (active).

`COc1ccc(S(=O)(=O)Nc2ccc3c(c2)OCO3)cc1Cl`: the activation (reporter increase) was 37.2% [at 12.5 µM].

As for `COc1ccc(CNS(=O)(=O)c2cc(-c3cc(C)no3)ccc2C(C)C)cc1`, the activation (reporter increase) is 200% [at 12.5 µM] (active).

Take `CCCN1C[C@H](C)[C@@H](OC)CN(C)C(=O)c2ccc(NC(=O)CC)cc2OC[C@@H]1C`: the activation (reporter increase) is 4.54%.
